From article PMC5540273 (PLoS ONE, 2017)

These molecules were tested on IRAK1. Details: concentration: 1 μM, replicates: in singlicate; n = 1.
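Further: KINOMEscan kinase panel screen.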

Row | Compound | %Inh
1 | Cl.Cl.c1ccc(-c2cc3ccncc3cc2OC2CCNCC2)cc1 [GSK1122999] | 56%
2 | CCc1nc(-c2cccc(N(C)S(=O)(=O)c3ccccc3)c2)c(-c2ccnc(Nc3ccc(N4CCN(C(C)=O)CC4)nc3)n2)s1 [GSK1645895] | 11%
3 | Clc1ccc(-c2cc(-c3c[nH]nc3-c3ccccn3)ccn2)cc1 [GW681251] | 43%
4 | Clc1cccc(-c2nc(Nc3ccncc3)c3ccccc3n2)c1 [GW873004] | 7%
5 | Cc1ccc(C)c(NC(=O)NCCNc2ccnc(Nc3ccc(F)cc3)n2)c1 [GSK1379878] | 0%
6 | O=C(Nc1ccccc1)Nc1ccc(Oc2ccc3nccn3n2)cc1 | 0%
7 | FC(F)(F)c1cc(Nc2nccc(-c3c(-c4ccc(Cl)cc4)nn4ncccc34)n2)ccc1Cl [GW829351] | 0%
8 | COc1ccc(NC(=O)c2ccc(-c3cc(-c4nnc(C)o4)ccc3C)cc2)cc1 [GW595885] | 37%
9 | NC(=O)c1sc(-n2cnc3ccccc32)cc1OCc1ccccc1F [GSK1024306] | 0%
10 | CC(=O)Nc1n[nH]c2ncc(-c3ccccc3)cc12 [SB-548492] | 0%
11 | CCC(CC)(CC)n1cnc2c(N)ncnc21 [SKF-97620] | 33%
12 | COc1cc2ncnc(Nc3ccc(OCc4ccccc4Br)c(Cl)c3)c2cc1OC.Cl [GI261590] | 32%
13 | CN1c2ccc(-c3ccc(C(=O)NCCO)cc3)cc2-c2[nH]ncc2S1(=O)=O | 14%
14 | Cl.c1ccc(Cn2ccc3cc(Nc4ncnc5ccccc45)ccc32)cc1 [GW275568] | 0%
15 | O=c1cc(N2CCOCC2)nc2n(Cc3cccc(Cl)c3)ccn12 [GSK2296823] | 60%
16 | CSc1ccc(NC2=C(c3ccccc3Cl)C(=O)NC2=O)cc1 [SB-342411] | 0%
17 | Fc1ccc(Nc2nccc(-c3c(-c4ccc(Cl)cc4)nn4ncccc34)n2)cc1F [GW829058] | 24%
18 | O=C(Nc1ccccc1F)NC1CCN(c2ccnc(Nc3ccc(F)cc3)n2)C1 (stereo not drawn) [GSK1379722] | 34%

Row | Compound | %Inh
19 | N#Cc1ccc(Oc2ccc(Nc3ncnc4cc[nH]c34)cc2Cl)cc1 | 16%
20 | Oc1ccc2ncnc(Nc3ccc(OCc4ccccc4)cc3)c2c1 [GI262866] | 0%
21 | O=C(Nc1n[nH]c2nc(-c3ccco3)c(Br)cc12)c1ccc(CN2CCCC2)cc1.O=C(O)[C@H](O)[C@@H](O)C(=O)O [SB-742352] | 0%
22 | CNc1nccc(-c2c(-c3ccc(F)cc3)ncn2CCCN2CCOCC2)n1 [SB-222516] | 6%
23 | O=C(c1ccc(-c2cc(-c3c[nH]nc3-c3ccccn3)ccn2)cc1)N1CCCC1 [GW792479] | 0%
24 | CSc1nn2c(=O)cc(N3CCOCC3)nc2n1Cc1cccc(Cl)c1Cl [GSK2347225] | 0%
25 | Nc1nc(-c2ccc3c(N)n[nH]c3c2)cc(N2CCCCC2)n1 [GSK2228768] | 0%
26 | Cc1cccc(-c2nc(Nc3ccc4[nH]nnc4c3)c3ccccc3n2)n1 [GW867587] | 0%
27 | COc1ccc(NC(=O)Nc2ccc(C)c(-c3ccc(C(=O)Nc4ccncc4)cc3)c2)cc1 [GSK1398475] | 0%
28 | CC(C)(C)c1ccc(-n2cnc3c(N)ncnc32)cc1 [SKF-97263] | 0%
29 | CCCc1ccc(S(=O)(=O)NC2CCN(c3ccnc(Nc4ccc(OC)cc4)n3)C2)cc1 (stereo not drawn) [GSK1379737] | 39%
30 | Clc1cc(Nc2ncnc3cc[nH]c23)ccc1OCc1ccccn1 | 6%
31 | CC(C)(C)OC(=O)NC1CCCN(c2cc(-c3ccc4c(N)n[nH]c4c3)nc(N)n2)C1 (stereo not drawn) [GSK2286096] | 0%
32 | C[C@@H]1CCN(C(=O)CO)C[C@@H]1N(C)c1ncnc2[nH]ccc12 | 0%
33 | COC(=O)c1cccc(NC(=O)NCCNc2ccnc(Nc3ccc(F)cc3)n2)c1 [GSK1379883] | 13%
34 | Nc1nc(-c2ccc3c(N)n[nH]c3c2)cc(N2CCC[C@@H](C(=O)Nc3ccccc3)C2)n1.O=C(O)C(F)(F)F.O=C(O)C(F)(F)F [GSK2288359] | 0%
35 | OCCOCCn1ccc2ncnc(Nc3ccc(Oc4cccc(Cl)c4)c(Cl)c3)c21 | 0%
36 | c1ccc(-c2ccc3c(-c4ccnc(Nc5ccc6c(c5)OCCO6)n4)cnn3n2)cc1 [GW818941] | 8%

The molecules below were run on IRAK3. Details: concentration: 1 μM, replicates: in singlicate; n = 1.

Row | Compound | %Inh
37 | Cl.Cl.c1ccc(-c2cc3ccncc3cc2OC2CCNCC2)cc1 [GSK1122999] | 24%
38 | CCc1nc(-c2cccc(N(C)S(=O)(=O)c3ccccc3)c2)c(-c2ccnc(Nc3ccc(N4CCN(C(C)=O)CC4)nc3)n2)s1 [GSK1645895] | 0%
39 | Clc1ccc(-c2cc(-c3c[nH]nc3-c3ccccn3)ccn2)cc1 [GW681251] | 0%
40 | Clc1cccc(-c2nc(Nc3ccncc3)c3ccccc3n2)c1 [GW873004] | 9%
41 | Cc1ccc(C)c(NC(=O)NCCNc2ccnc(Nc3ccc(F)cc3)n2)c1 [GSK1379878] | 0%
42 | O=C(Nc1ccccc1)Nc1ccc(Oc2ccc3nccn3n2)cc1 | 0%
43 | FC(F)(F)c1cc(Nc2nccc(-c3c(-c4ccc(Cl)cc4)nn4ncccc34)n2)ccc1Cl [GW829351] | 0%
44 | COc1ccc(NC(=O)c2ccc(-c3cc(-c4nnc(C)o4)ccc3C)cc2)cc1 [GW595885] | 0%
45 | NC(=O)c1sc(-n2cnc3ccccc32)cc1OCc1ccccc1F [GSK1024306] | 0%
46 | CC(=O)Nc1n[nH]c2ncc(-c3ccccc3)cc12 [SB-548492] | 25%
47 | CCC(CC)(CC)n1cnc2c(N)ncnc21 [SKF-97620] | 0%
48 | COc1cc2ncnc(Nc3ccc(OCc4ccccc4Br)c(Cl)c3)c2cc1OC.Cl [GI261590] | 13%
49 | CN1c2ccc(-c3ccc(C(=O)NCCO)cc3)cc2-c2[nH]ncc2S1(=O)=O | 44%
50 | Cl.c1ccc(Cn2ccc3cc(Nc4ncnc5ccccc45)ccc32)cc1 [GW275568] | 0%
51 | O=c1cc(N2CCOCC2)nc2n(Cc3cccc(Cl)c3)ccn12 [GSK2296823] | 32%
52 | CSc1ccc(NC2=C(c3ccccc3Cl)C(=O)NC2=O)cc1 [SB-342411] | 0%
53 | Fc1ccc(Nc2nccc(-c3c(-c4ccc(Cl)cc4)nn4ncccc34)n2)cc1F [GW829058] | 7%
54 | O=C(Nc1ccccc1F)NC1CCN(c2ccnc(Nc3ccc(F)cc3)n2)C1 (stereo not drawn) [GSK1379722] | 14%

Row | Compound | %Inh
55 | N#Cc1ccc(Oc2ccc(Nc3ncnc4cc[nH]c34)cc2Cl)cc1 | 3%
56 | Oc1ccc2ncnc(Nc3ccc(OCc4ccccc4)cc3)c2c1 [GI262866] | 0%
57 | O=C(Nc1n[nH]c2nc(-c3ccco3)c(Br)cc12)c1ccc(CN2CCCC2)cc1.O=C(O)[C@H](O)[C@@H](O)C(=O)O [SB-742352] | 0%
58 | CNc1nccc(-c2c(-c3ccc(F)cc3)ncn2CCCN2CCOCC2)n1 [SB-222516] | 10%
59 | O=C(c1ccc(-c2cc(-c3c[nH]nc3-c3ccccn3)ccn2)cc1)N1CCCC1 [GW792479] | 0%
60 | CSc1nn2c(=O)cc(N3CCOCC3)nc2n1Cc1cccc(Cl)c1Cl [GSK2347225] | 0%
61 | Nc1nc(-c2ccc3c(N)n[nH]c3c2)cc(N2CCCCC2)n1 [GSK2228768] | 0%
62 | Cc1cccc(-c2nc(Nc3ccc4[nH]nnc4c3)c3ccccc3n2)n1 [GW867587] | 0%
63 | COc1ccc(NC(=O)Nc2ccc(C)c(-c3ccc(C(=O)Nc4ccncc4)cc3)c2)cc1 [GSK1398475] | 0%
64 | CC(C)(C)c1ccc(-n2cnc3c(N)ncnc32)cc1 [SKF-97263] | 7%
65 | CCCc1ccc(S(=O)(=O)NC2CCN(c3ccnc(Nc4ccc(OC)cc4)n3)C2)cc1 (stereo not drawn) [GSK1379737] | 0%
66 | Clc1cc(Nc2ncnc3cc[nH]c23)ccc1OCc1ccccn1 | 19%
67 | CC(C)(C)OC(=O)NC1CCCN(c2cc(-c3ccc4c(N)n[nH]c4c3)nc(N)n2)C1 (stereo not drawn) [GSK2286096] | 0%
68 | C[C@@H]1CCN(C(=O)CO)C[C@@H]1N(C)c1ncnc2[nH]ccc12 | 19%
69 | COC(=O)c1cccc(NC(=O)NCCNc2ccnc(Nc3ccc(F)cc3)n2)c1 [GSK1379883] | 0%
70 | Nc1nc(-c2ccc3c(N)n[nH]c3c2)cc(N2CCC[C@@H](C(=O)Nc3ccccc3)C2)n1.O=C(O)C(F)(F)F.O=C(O)C(F)(F)F [GSK2288359] | 0%
71 | OCCOCCn1ccc2ncnc(Nc3ccc(Oc4cccc(Cl)c4)c(Cl)c3)c21 | 0%
72 | c1ccc(-c2ccc3c(-c4ccnc(Nc5ccc6c(c5)OCCO6)n4)cnn3n2)cc1 [GW818941] | 42%
